# Data published in the supplement of paper PMC6555819.
# Tests used:
# Assay in all cases: PBM binding z-score (relative to random genomic background probes); higher = stronger binding; sequences stand for … in GC…GCGATTGACAGCGTAGAATGAAGG
# [1] = tested on: FXR:RXRa (NR concentration 270 nM, RXRa partner concentration 90 nM)
# In short: (§1)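 Binding z-scores take random background probes as their reference. They come from custom Agilent 4×180K protein-binding microarrays incubated 1 h with ligand-free nuclear receptor dimers, with antibodies against each partner (one per run) detecting binding. Scanned fluorescence was regression-normalized.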
# [2] = tested on: LXRa:RXRa (NR concentration 270 nM, RXRa partner concentration 90 nM)
# In short: as §1
# [3] = tested on: LXRa homodimer (NR concentration 270 nM)
# In short: as §1
# [4] = tested on: LXRb:RXRa (NR concentration 270 nM, RXRa partner concentration 90 nM)
# In short: as §1
# [5] = tested on: LXRb homodimer (NR concentration 270 nM)
# In short: as §1
# [6] = tested on: PPARa:RXRa (NR concentration 270 nM, RXRa partner concentration 90 nM)
# In short: as §1
# [7] = tested on: PPARg:RXRa (NR concentration 180 nM, RXRa partner concentration 90 nM)
# In short: as §1
# [8] = tested on: PPARg:RXRa 270nM:90nM, anti-RXR (NR concentration 270 nM, RXRa partner concentration 90 nM)
# In short: as §1
# [9] = tested on: PPARg:RXRa 30nM:10nM, anti-RXR (NR concentration 30 nM, RXRa partner concentration 10 nM)
# In short: as §1
# [10] = tested on: PPARg:RXRa 90nM:30nM, anti-RXR (NR concentration 90 nM, RXRa partner concentration 30 nM)
# In short: as §1
# [11] = tested on: PPARg:RXRa DBDmut IVT, anti-RXR (DBD mutation: RXRa K156A/R161A, NR concentration 270 nM, RXRa partner concentration 90 nM)
# In short: as §1
# [12] = tested on: PPARg:RXRa IVT, anti-PPARg (NR concentration 270 nM, RXRa partner concentration 90 nM)
# In short: as §1
# [13] = tested on: PPARg DBDmut:RXRa IVT, anti-PPARg (DBD mutation: PPARg1 K132A/R137A, NR concentration 270 nM, RXRa partner concentration 90 nM)
# In short: as §1
# [14] = tested on: PPARg DBDmut IVT, anti-PPARg (DBD mutation: PPARg1 K132A/R137A, NR concentration 270 nM)
# In short: as §1
# [15] = tested on: PPARg homodimer (NR concentration 180 nM)
# In short: as §1
# [16] = tested on: PXR:RXRa (NR concentration 270 nM, RXRa partner concentration 90 nM)
# In short: as §1
# [17] = tested on: PXR homodimer (NR concentration 270 nM)
# In short: as §1
# [18] = tested on: RARa:RXR (NR concentration 270 nM, RXRa partner concentration 90 nM)
# In short: as §1
# [19] = tested on: RARa homodimer (NR concentration 270 nM)
# In short: as §1
# [20] = tested on: RARb:RXRa (NR concentration 270 nM, RXRa partner concentration 90 nM)
# In short: as §1
Sequence,PBM binding z-score [1],PBM binding z-score [2],PBM binding z-score [3],PBM binding z-score [4],PBM binding z-score [5],PBM binding z-score [6],PBM binding z-score [7],PBM binding z-score [8],PBM binding z-score [9],PBM binding z-score [10],PBM binding z-score [11],PBM binding z-score [12],PBM binding z-score [13],PBM binding z-score [14],PBM binding z-score [15],PBM binding z-score [16],PBM binding z-score [17],PBM binding z-score [18],PBM binding z-score [19],PBM binding z-score [20]
CCTGCTAGGTCATGGTCAACTAATCTACAGTATG,3.72,2.85,0.245,1.98,-0.184,3.72,2.81,3.17,0.82,1.92,4.88,4.48,0.715,0.58,1.66,1.82,-0.415,2.94,0.861,4.06
CCTACTGGGCCATTCAGTGGTCATTGATCATATG,-0.271,-0.187,-0.281,-0.498,-0.602,0.355,0.304,0.661,-0.571,0.191,3.99,3.43,-0.19,-0.875,-0.524,-0.597,-0.649,-0.725,-0.259,0.368
TCTATTAGTTGATTAGGGCAACAGAAACAGCGGA,0.997,0.779,0.0498,0.646,0.947,1.01,0.317,1.96,3.53,2.85,2.04,1.59,1.69,1.06,1.02,0.573,0.374,0.636,1.08,0.82
TCATATAGGTATATGCTAGGTGAAAGTCCGATCT,0.567,0.913,0.175,0.545,-0.249,0.818,0.703,1.78,3.31,2.54,2.4,1.07,0.908,1.63,0.436,0.612,0.215,0.893,0.379,0.145
ATTTCTAGGTAAAAGTTCAGTGAATCCCGAGGAT,1.14,1.71,1.53,1.49,1.12,5.27,9.08,8.85,8.73,10.6,4.32,5.47,1.89,3.02,2.19,2.38,2.31,2.04,1.29,2.81
ATACCAAGGTGATTGTGAGGTCGTTGATACTAAC,2.01,2.09,1.51,1.81,0.313,1.79,0.442,0.649,0.0726,0.48,0.693,1.27,0.771,0.654,1.27,3.13,2.05,2.22,0.72,1.41
AGAACGAGGGCAATGACTTGATAGCACGGGTGGC,0.827,0.481,-0.243,-0.0938,-0.458,1.43,1.71,0.813,0.00433,0.55,3.17,2.49,0.669,-0.215,0.348,0.345,0.000958,0.436,-0.218,2.11
TCGAGTAGGTTAGAGGCATTCAGAATGGCGTCGA,0.0736,-0.18,-0.53,-0.336,-1.72,0.422,1.22,2.66,1.4,2.27,1.65,0.965,-0.829,-0.771,0.087,-0.51,-0.852,-0.767,-0.955,0.0217
ATATGTAGGTTAGCTGGGGTAATTCAGACTAGGC,0.983,0.79,0.216,1.28,0.815,2.91,3.61,3,0.942,2.01,6.75,6.17,1.99,1.76,0.916,1.12,0.0639,1.44,0.818,1.02
CCTGCTGGGTCAATGGTCAGCTAAAGCAGCTCGC,2.08,1.41,-0.526,1.11,-0.873,2.95,3.53,4.63,1.83,3.72,2.51,3.15,-1.4,-0.684,0.557,0.874,-0.552,1.78,-0.395,3.29
ATATGTAGGTTACATCCGGGTCATTAAGGCTATG,2.39,4.11,1.5,3.09,0.566,4.35,6.02,5.08,2.66,4.28,7.73,7.28,1.96,2.14,1.78,3.52,4.13,3.18,0.456,2.36
TCTTGTAGATCAAAGGTTATGAAAGCCGAAGCCT,1.67,2.16,0.00882,2.21,0.156,4.58,7.9,7.7,7.23,8.56,2.32,3.32,0.577,0.452,1.12,1.88,0.0149,3.07,-0.114,1.79
TCTAATAGTTGATTAGGGCAACCGAAACAGCGGA,-0.0644,0.461,-0.078,0.136,-0.225,1.23,0.375,1.85,3.3,2.53,1.74,1.56,0.711,0.3,0.347,0.323,-0.117,0.766,-0.402,0.915
TAGCCTAGGCCAGATCGGGCCAGTATACGCTATA,-0.616,-1.17,-0.865,-1.22,-1.15,-1.12,0.0311,-1.24,-0.873,-1.05,-0.93,-0.678,-0.211,-0.658,-1.06,-0.946,-0.923,-0.593,-1.1,-0.396
TCTTCTAGGTCAACGATGGTCAGCTAATCTGCTA,4,3.57,0.955,2.54,2.65,4.34,6.09,5.82,5.08,5.64,7.21,7.26,2.6,3.07,2.69,2.23,0.345,2.8,1.21,4.31
GCGACTGTGGCAAAGCAGGTTACCATAAGGTTGG,-0.28,-0.311,-0.53,-0.511,-1.38,0.3,0.331,-0.377,-0.529,-0.508,0.686,0.528,-0.512,-1.16,-0.377,-0.184,-0.793,-0.0448,-0.9,-0.0264
CCTACTGGGCCATTCAGAGGTCATTCATCATATG,2.68,4.55,6.9,4.38,0.909,3.72,2.08,3.3,0.754,2.26,4.22,4.45,-0.0468,0.03,2.18,4.81,2.5,4.07,0.581,2.9
GCTTGTGGATCAAGGTTAAGAAAGACTAAGCTAA,0.286,0.783,-0.433,0.442,-0.254,1.52,0.82,1.79,0.395,1.24,0.991,1.19,-0.0361,0.0112,0.339,0.429,-0.166,0.735,-0.249,0.702
CAGACTAGGTCAAGGTCAAAGTCGGTTTGTGCCA,6.13,5.42,3.5,4.36,0.864,5.62,7.72,7.03,5.17,6.78,7.69,7.9,3.1,0.467,3.79,5.16,1.76,5.07,1.4,5.05
AATTCAGGGTCATCGTAGGCCAGAGTACGCACAG,7.63,6.71,4.2,5.55,2.29,6.2,7.36,7.02,3.49,5.72,3.42,4.57,2.45,3.09,2.85,5.49,1.43,5.54,1.45,4.45
CCTTACGGGTCACTGACAGGTTGTAGCATTTGGA,5.1,3.61,0.156,3.17,-0.356,4.93,4.26,4.06,0.971,2.97,3.45,3.69,0.239,-0.219,2.3,3.28,-0.0802,4.11,0.949,3.79
CAAACTAGGTCGCAGAGGTCAAAGTCCGTGCGTA,5.75,6.03,5.84,5.36,1.26,5.7,7.46,6.53,4.01,6.06,6.57,7.05,2.76,1.62,3.69,6.55,7.19,7.01,1.48,4.5
TAGCCAAGGTCATTGGGCCAGTATAGTACGCATC,7.45,5.57,1.49,4.67,0.952,5.95,6,5.57,2.47,3.59,2.26,4.14,1,0.266,2.22,4.33,1.15,4.03,0.395,5.01
CGTCCAAGGTCATAGGAGGTCCGTGAAGACAGAT,7.45,5.69,0.811,3.99,0.8,5.61,4.52,5.1,1.5,3.67,3.08,3.47,0.84,0.63,3.87,4.93,1.26,4.68,1.62,5.04
ATCTCTAGGTAAAAGTTCAGTAAATCCCGAGGAT,0.994,1.49,1.5,1.29,1.31,4.43,7.76,7.37,6.62,8.13,1.87,3.76,1.75,1.54,1.88,1.8,1.71,1.47,1.92,2.41
ATCGAAAGGTCGTTAGGTGAGTATACAGAAAGGC,3.98,3.54,0.592,3.08,1.11,4.25,2.59,3.29,1.33,2.27,0.388,2.1,1.14,1.04,1.51,2.9,0.99,3.2,0.848,3.53
TCATATAGGTAGATGCTAGGTGAAAGTCCGATCT,0.567,0.862,0.165,0.357,-0.423,0.819,0.568,1.87,3.53,2.7,2.54,0.996,0.387,0.246,0.348,0.415,0.366,0.657,0.534,0.174
CCACGGAGGACAACAGGAGGTCAGAGCTGCCAGA,1.09,2.38,2.44,1.7,-0.198,2.21,0.672,0.164,-0.705,-0.441,-0.448,0.453,-0.512,-0.952,1.79,2.21,0.52,2.53,1.2,2.99
